# Measured values published in PubChem BioAssay (NCATS).
# Results filed as inconclusive are left out. Entries that show only a call come without a potency. Activity calls are given as the source filed them. The call rests on the fitted dose curve; in most records, active means well fitted inhibition curve with a large enough effect; inconclusive means small, poorly fitted or top-dose-only effect; inactive means flat fitted curve, though single readings scatter.
# Experiments:
# [1] = tested on: CRL-7250; experiment: qHTS assay to identify novel small-molecules to repurpose for Merkel cell carcinoma treatment (AID 1296009); settings: MCC and control cell lines, CellTiter-Glo viability, 72 h; series mostly up to 44.8 µM
# In short: (§1)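 Cell viability measured by CellTiter-Glo following 72 hr compound treatment at 37 degree celsius, with NPC and MIPE libraries tested in 8- and 11-point concentration series.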
# [2] = tested on: N140; experiment: qHTS profiling for inhibitors of Plasmodium falciparum proliferation (AID 504749); further: potency means the concentration at half of the fitted maximal effect; settings: P. falciparum in erythrocytes, SYBR Green DNA, 72 h; series mostly up to 28.7 µM
# In short: (§2)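 In a 72 h erythrocytic culture (37 C, humidified, 5% CO2) at 2.5% hematocrit and 0.3% starting parasitemia, compounds were tested; SYBR Green I in detergent lysis buffer stained parasite DNA overnight.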
# [3] = tested on: P93_24; experiment: as above; settings: P. falciparum in erythrocytes, SYBR Green DNA, 72 h; series mostly up to 28.7 µM
# In short: as §2
# [4] = tested on: P94_40; experiment: as above; settings: P. falciparum in erythrocytes, SYBR Green DNA, 72 h; series mostly up to 28.7 µM
# In short: as §2
# [5] = tested on: PAD; experiment: as above; settings: P. falciparum in erythrocytes, SYBR Green DNA, 72 h; series mostly up to 28.7 µM
# In short: as §2
# [6] = tested on: PC15; experiment: as above; settings: P. falciparum in erythrocytes, SYBR Green DNA, 72 h; series mostly up to 28.7 µM
# In short: as §2
# [7] = tested on: PC26; experiment: as above; settings: P. falciparum in erythrocytes, SYBR Green DNA, 72 h; series mostly up to 28.7 µM
# In short: as §2
# [8] = tested on: PC49; experiment: as above; settings: P. falciparum in erythrocytes, SYBR Green DNA, 72 h; series mostly up to 28.7 µM
# In short: as §2
# [9] = tested on: SC27B; experiment: as above; settings: P. falciparum in erythrocytes, SYBR Green DNA, 72 h; series mostly up to 28.7 µM
# In short: as §2
# [10] = tested on: TAB109; experiment: as above; settings: P. falciparum in erythrocytes, SYBR Green DNA, 72 h; series mostly up to 28.7 µM
# In short: as §2
# [11] = tested on: TAB113; experiment: as above; settings: P. falciparum in erythrocytes, SYBR Green DNA, 72 h; series mostly up to 28.7 µM
# In short: as §2
# [12] = tested on: TAB165; experiment: as above; settings: P. falciparum in erythrocytes, SYBR Green DNA, 72 h; series mostly up to 28.7 µM
# In short: as §2
# [13] = tested on: W2; experiment: as above; settings: P. falciparum in erythrocytes, SYBR Green DNA, 72 h; series mostly up to 28.7 µM
# In short: as §2
# [14] = tested on: HACAT; experiment: qHTS assay to identify novel small-molecules to repurpose for Merkel cell carcinoma treatment (AID 1296009); settings: MCC and control cell lines, CellTiter-Glo viability, 72 h; at 44.8 µM (top of the series) unless noted
# In short: as §1
# Further: nearly all actives have a fitted effect of over 60% in size.
compound,measurement,setting,value
CC(c1cc2ccccc2s1)N(O)C(N)=O (stereo unspecified),outcome,[1],inactive
O=c1c(O)c(-c2ccc(O)c(O)c2)oc2cc(O)cc(O)c12,outcome,[1],inactive
C[C@@H](O)[C@H]1C(=O)N2C(C(=O)O)=C(S[C@@H]3CN[C@H](C(=O)N(C)C)C3)[C@H](C)[C@H]12,outcome,[1],inactive
Cc1ccnc2c1NC(=O)c1cccnc1N2C1CC1,outcome,[1],inactive
CC1OC(C)OC(C)O1 (stereo unspecified),Potency,[2],inactive
same,Potency,[3],inactive
same,Potency,[4],inactive
same,Potency,[5],inactive
same,Potency,[6],inactive
same,Potency,[7],inactive
same,Potency,[8],inactive
same,Potency,[9],inactive
same,Potency,[10],inactive
same,Potency,[11],inactive
same,Potency,[12],inactive
same,Potency,[13],inactive
same,outcome,[14],inactive
CN1CCC[C@@H]1Cc1c[nH]c2ccc(CCS(=O)(=O)c3ccccc3)cc12,outcome,[1],inactive
O=C(O)CCNC(=O)c1ccc(N=Nc2ccc(O)c(C(=O)O)c2)cc1,outcome,[1],inactive
CN(C)c1nc(N(C)C)nc(N(C)C)n1,outcome,[1],inactive
CN1CCN(C2=Nc3ccccc3Oc3ccc(Cl)cc32)CC1,outcome,[1],inactive
CCOc1ccc2ccccc2c1C(=O)N[C@@H]1C(=O)N2[C@@H]1SC(C)(C)[C@@H]2C(=O)O,outcome,[1],inactive
O=C1N=C(O)CN1/N=C/c1ccc(-c2ccc([N+](=O)[O-])cc2)o1,outcome,[1],inactive
COc1cc(C(C)=O)ccc1OCCCN1CCC(c2noc3cc(F)ccc23)CC1,outcome,[1],inactive
Cc1cccc(Nc2ccncc2S(=O)(=O)NC(=O)NC(C)C)c1,outcome,[1],inactive
Cc1nc(-c2ccc(OCC(C)C)c(C#N)c2)sc1C(=O)O,outcome,[1],inactive
CCCNCC(O)COc1ccccc1C(=O)CCc1ccccc1 (stereo unspecified),outcome,[1],inactive
CCC1C(=O)OCC1Cc1cncn1C (stereo unspecified),outcome,[1],inactive
COC(c1ccccc1)(c1ccccc1)[C@H](Oc1nc(C)cc(C)n1)C(=O)O,outcome,[1],inactive
CCCN[C@H]1CCc2nc(N)sc2C1,outcome,[1],inactive
Nc1ccc(O)c(C(=O)O)c1,outcome,[1],inactive
Cc1[nH]c(=O)c(C#N)cc1-c1ccncc1,outcome,[1],inactive
CC(=O)OCC(CCn1cnc2cnc(N)nc21)COC(C)=O,outcome,[1],inactive
Cc1cnc(C(=O)NCCc2ccc(S(=O)(=O)NC(=O)NC3CCCCC3)cc2)cn1,outcome,[1],inactive
NC(=O)c1cn(Cc2c(F)cccc2F)nn1,outcome,[1],inactive
O=c1[nH]c2ccccc2n1C1CCN(CCCC(c2ccc(F)cc2)c2ccc(F)cc2)CC1,Potency,[4],inactive
same,Potency,[5],inactive
same,Potency,[6],inactive
same,Potency,[8],inactive
same,Potency,[9],inactive
same,Potency,[10],inactive
same,Potency,[11],inactive
same,Potency,[13],3.79 µM (active)
CCCCc1ncc(/C=C(\Cc2cccs2)C(=O)O)n1Cc1ccc(C(=O)O)cc1,outcome,[1],inactive
COc1cc(Cc2cnc(N)nc2N)cc(OC)c1OC,outcome,[1],inactive
Cc1ccc(S(=O)(=O)NC(=O)NN2CC3CCCC3C2)cc1 (stereo unspecified),outcome,[1],inactive
C=C(C)[C@H]1Cc2c(ccc3c2O[C@@H]2COc4cc(OC)c(OC)cc4[C@@H]2C3=O)O1,Potency,[2],inactive
same,Potency,[3],inactive
same,Potency,[5],inactive
same,Potency,[6],inactive
same,Potency,[7],inactive
same,Potency,[8],inactive
same,Potency,[9],inactive
same,Potency,[10],inactive
same,Potency,[11],inactive
same,Potency,[12],inactive
O=c1[nH]c2ccccc2n1CCCN1CCC(n2c(=O)[nH]c3cc(Cl)ccc32)CC1,Potency,[2],6.31 µM (active)
same,Potency,[3],5.01 µM (active)
same,Potency,[4],11.2 µM (active)
same,Potency,[5],4.47 µM (active)
same,Potency,[6],7.94 µM (active)
same,Potency,[7],6.75 µM (active)
same,Potency,[8],inactive
same,Potency,[10],5.01 µM (active)
same,Potency,[12],4.47 µM (active)
same,Potency,[13],6.75 µM (active)
same,outcome,[1],inactive
Cc1ccc(C)c(OCCCC(C)(C)C(=O)O)c1,outcome,[1],inactive
CN(C)c1ccc(O)c2c1C[C@H]1C[C@H]3[C@H](N(C)C)C(=O)C(C(N)=O)=C(O)[C@@]3(O)C(=O)C1=C2O,outcome,[1],inactive
CNCC[C@H](Oc1cccc2ccccc12)c1cccs1,outcome,[1],inactive
CNS(=O)(=O)Cc1ccc2[nH]cc(CCN(C)C)c2c1,outcome,[1],inactive
COC1=CC(=O)C[C@@H](C)[C@]12Oc1c(Cl)c(OC)cc(OC)c1C2=O,outcome,[1],inactive
Cc1ccc(S(=O)(=O)NC(=O)NN2CCCCCC2)cc1,outcome,[1],inactive
CCCNC(=O)NS(=O)(=O)c1ccc(Cl)cc1,outcome,[1],inactive
O=C1[C@H](CC[C@H](O)c2ccc(F)cc2)[C@@H](c2ccc(O)cc2)N1c1ccc(F)cc1,outcome,[1],inactive
NC12CC3CC(CC(C3)C1)C2,outcome,[1],inactive
